In PubChem BioAssay (NCATS) one finds Potency data, which are given here for twelve compounds.

Molecules are shown by their SMILES. Results filed as inconclusive are left out. Where a call stands in place of a potency, no number is given. The source made the active and inactive calls. The call rests on the fitted dose curve; in most records, active means well fitted cell-killing curve with a large enough effect; inconclusive means small, poorly fitted or top-dose-only effect; inactive means no such curve, though single readings can be large or run the other way.

The assay can be described thus: qHTS of pediatric cancer cell lines to identify multiple opportunities for drug repurposing: Primary screen for Saos-2 cells (AID 1347097). Further: nearly all actives have a fitted effect of over 40% in size. Particulars: Saos-2 viability, CellTiter-Glo ATP luminescence, 48 h; series mostly up to 46 µM. A digest of the protocol: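 Plated cells (500-1,000 per well, growth media) were allowed to settle for 5 hours, treated with compound dilutions for 48 hours, then lysed with CellTiter-Glo for 15 min at room temperature before luminescence reading.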
On to `CN(C)CCCO[C@@H]1[C@H]2OC(C)(C)O[C@H]2O[C@@H]1C(O)CO` (some centres not stated), for which the Potency entry was “inactive”. To `O=c1cc[nH]c(=S)[nH]1` belongs “inactive”; to `Nc1ccc(S(=O)(=O)Nc2ccccc2)cc1`, “inactive”; to `O=c1cc(CO)occ1O`, “inactive”. To `CC(C)(C)C(=O)C(Oc1ccc(Cl)cc1)n1ccnc1` (configuration not stated) belongs “inactive”. Take `COc1cc2[nH]c(=O)[nH]c(=O)c2cc1OC`: the Potency entry was “inactive”. The same measure for `COc1ccc(S(=O)(=O)Nc2nnc(CC(C)C)s2)cc1`: “inactive”; for `CCC(=O)Nc1ccc(O)cc1`: “inactive”; for `CC1(C)[C@@H]2CC[C@@]1(C)C(=O)C2`: “inactive”.

For `CN1CCOC(c2ccccc2)c2ccccc2C1` (configuration not stated), the Potency result is “inactive”. To `CCN(CC)C(=O)Nc1ccc(OCC(O)CNC(C)(C)C)c(C(C)=O)c1` (configuration not stated) belongs “inactive”. Consider `CCCCOc1cc(C(=O)OCCN(CC)CC)ccc1N`, for which the Potency result was “inactive”.
